{
  "source": "PubChem BioAssay AID686970",
  "about": "(National Center for Advancing Translational Sciences (NCATS), 2013)",
  "note": "Screen size: about 360,000 compounds; about 6,000 (1.7%) were called active. Inconclusive results (about 8%) are left out. Calls come from the whole dose curve; as a rule, active = well fitted cell-killing curve with a large enough effect; inconclusive = small, poorly fitted or top-dose-only effect, or effect the other way; inactive = flat fitted curve, though single readings scatter. What follows is part of a selection rich in actives, with near analogues and random picks from the rest. A call without a number means that no potency is given here. Potency is the fitted concentration of half-maximal effect.",
  "data": [
    {"assay": "qHTS for induction of synthetic lethality in tumor cells producing 2HG: qHTS for the HT-1080-NT fibrosarcoma cell line;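 note: NT is the 2HG producing partner of a matched IDH1 knockdown line; nearly all actives have a fitted effect of over 55% in size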", "conditions": "HT-1080-NT fibrosarcoma viability, CellTiter-Glo ATP luminescence, 48 h; series mostly up to 46.1 µM", "how_it_was_run": "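750 cells/well, RPMI + 5% FBS; 2 h settle, compound pin-transfer, 48 h at 37 degrees C. CellTiter-Glo 10 min RT, luminescence. Normalized to DMSO and media-only wells.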", "values": [
      {"smiles": "CCOc1ccc2[nH]c(=O)c(CN(Cc3nnnn3CCc3ccccc3)CC3CCCO3)cc2c1", "note": "(configuration not stated)", "Potency": "inactive"},
      {"smiles": "O=C(OC12CC3CC(CC(C3)C1)C2)c1ccc(NCc2cc(O)ccc2O)cc1", "Potency": "14.6 µM (active)"},
      {"smiles": "COC(=O)C1(C(=O)OC)C/C=C\\CN(S(=O)(=O)c2ccccc2[N+](=O)[O-])CCC1", "Potency": "inactive"},
      {"smiles": "COC(=O)COc1cccc2c(=O)n(CC(=O)NCc3ccccc3)ccc12", "Potency": "2.59 µM (active)"},
      {"smiles": "CCN(CC)CCCSc1nc2ccccc2s1", "Potency": "inactive"},
      {"smiles": "C[C@H]1CN([C@@H](C)CO)C(=O)c2cc(Br)cnc2O[C@H]1CN(C)S(=O)(=O)c1cccs1", "Potency": "inactive"},
      {"smiles": "CC(C)CNC(=O)C1(C)CCCN1C(=O)CSc1ccccc1", "note": "(configuration not stated)", "Potency": "inactive"},
      {"smiles": "COc1ccccc1-n1nnnc1SCC(=O)NC(=O)Cc1ccccc1", "Potency": "inactive"},
      {"smiles": "CC1(C)N=C(N)NC(Nc2ccc(Cl)cc2)=N1", "Potency": "inactive"},
      {"smiles": "CCCCCCN1CCN(C2CN(Cc3cn(CCCCCC)nn3)S(=O)(=O)C2)CC1", "note": "(configuration not stated)", "Potency": "inactive"},
      {"smiles": "COCCNc1nc(NCc2ccc(NC(C)=O)cc2)c2sccc2n1", "Potency": "inactive"},
      {"smiles": "CN(C)c1cccc(NC(=O)c2ccc(-c3ccc(F)c(F)c3)c3ccoc23)c1", "Potency": "inactive"},
      {"smiles": "Cc1ccc(C(=O)N/C(=C/c2ccc(-c3cccc([N+](=O)[O-])c3)o2)C(=O)NCCCN(C)C)cc1", "Potency": "14.6 µM (active)"},
      {"smiles": "Cc1[nH]n(C)c(=O)c1C(=O)c1c(-c2c(Cl)cccc2Cl)noc1C", "Potency": "20.6 µM (active)"},
      {"smiles": "O=C(Nc1ccc(Br)cn1)C1CCN(S(=O)(=O)c2cccs2)CC1", "Potency": "9.2 µM (active)"},
      {"smiles": "COc1ccccc1-n1nnnc1S(=O)(=O)Cc1ccc(Cl)cc1", "Potency": "20.6 µM (active)"},
      {"smiles": "Cn1c(=N)n(CC(O)c2cccs2)c2ccccc21", "note": "(configuration not stated)", "Potency": "inactive"},
      {"smiles": "Cc1cc(C(C)(C)C)cc(C)c1N", "Potency": "inactive"},
      {"smiles": "O=Cc1cn(CCOc2ccc(F)cc2)c2ccccc12", "Potency": "inactive"},
      {"smiles": "COc1ccccc1-c1cc2nc(NCc3cccc(Cl)c3)ccn2n1", "Potency": "inactive"},
      {"smiles": "CC(=O)Nc1ccc(C=CC(=O)c2ccc([N+](=O)[O-])cc2)cc1", "Potency": "inactive"},
      {"smiles": "CCc1nc2ccc(C(=O)N3CCN(S(=O)(=O)CC)CC3)cn2c1N(C=O)CCC(C)C", "Potency": "inactive"},
      {"smiles": "O=C(O)C1=C(C(=O)O)C2CCC1C2", "Potency": "inactive"},
      {"smiles": "Cc1cc(Nc2ccc(C)c(C)c2)n2ncnc2n1", "Potency": "inactive"},
      {"smiles": "CC1(C(=O)NCc2ccccc2)CSCC(=O)N1CCCn1ccnc1", "note": "(configuration not stated)", "Potency": "inactive"},
      {"smiles": "c1ccc(-c2nnc(N3CCOCC3)c3ccccc23)cc1", "Potency": "inactive"},
      {"smiles": "O=C(Nc1nnc([C@H]2C[C@H](O)[C@@H](CO)O2)s1)c1cccc(Cl)c1", "Potency": "inactive"}
    ]}
  ]
}
